Assay results published in PubChem BioAssay AID1662 (Broad Institute, 2009).
The whole screen tested about 300,000 compounds, of which about 4,000 (1.3%) were called active. Shown is part of a subset that was picked to be rich in actives. Unmarked numbers belong to inactive results.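 How the source made its calls: active means mean replicate score, as percent of positive control median, at least 50; inconclusive means mean below 50 but one replicate at or above 50; inactive means mean and every replicate below 50.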

Experiment: S. pyogenes SKKanGAS growth inhibitors in kanamycin, primary screen, streptokinase expression inhibitor project, SKKanGAS strain, BacTiter-Glo luminescence (AID 1662);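 further: strain carries kanamycin resistance gene driven by streptokinase promoter and grows in 40 µg/ml kanamycin; loss of luminescence reflects streptokinase promoter inhibition or plain growth inhibition; 0% = median of DMSO wells and 100% = positive control at its reference dose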
Details: 6 h, at 7.5 µM, hits give high values

For `CCOC(=O)CSc1nnc(NC(=O)C2CC(=O)N(c3ccc(F)cc3)C2)s1` (stereo unspecified), which inhibition is on record?
Its inhibition is 39.8%.

Which inhibition does the source give for `O=C(Nc1ccc(Cl)c(Cl)c1)N1CC=C(c2ccccc2)CC1` here?
Its inhibition is 58.4% (active).

Which inhibition does the source give for `CN1CCN(c2cc3c(cc2F)c(=O)c(C(=O)O)cn3CCF)CC1` here?
Its inhibition is 66.8% (active).

Which inhibition does the source give for `COc1cccc(NS(=O)(=O)c2ccc(-c3coc(C)n3)cc2)c1` here?
Its inhibition is 2.27%.

With `Cc1nnc(SCC(=O)Nn2cnnc2)s1` as the molecule, how does the inhibition read?
Its inhibition is 4.69%.

For `O=C(Cc1csc(Nc2nc(=S)[nH]c3ccccc23)n1)NCCCN1CCN(c2cccc(Cl)c2)CC1`, which inhibition is on record?
The inhibition was 67.8% (active).

For `CSCCNC(=O)c1ccc2nc(Cc3ccccc3F)oc2c1`, which inhibition is on record?
Its inhibition is 2.77%.

With `O=C1c2ccccc2S(=O)(=O)c2cc(N3CCN(c4ccccn4)CC3)ccc21` as the molecule, how does the inhibition read?
Its inhibition is 14.1%.

With `CC(C)=CCCC1(C)C=Cc2c(ccc3c2[nH]c2cc(O)c(C)cc23)O1` (stereo unspecified) as the molecule, how does the inhibition read?
The inhibition was 112% (active).

With `COc1ccc(C(=O)NC(=S)N2CCCCC2c2cccnc2)cc1OC` (stereo unspecified) as the molecule, how does the inhibition read?
Its inhibition is 5.87%.

For `N#C/C(=C(\O)C(F)(F)F)c1nnc2n1CCCCC2`, which inhibition is on record?
Its inhibition is 7.62%.

With `O=C(NCCN1CCOCC1)c1cc(-c2cccs2)nc2ccccc12` as the molecule, how does the inhibition read?
Its inhibition is -10.4%.

For `Cc1ccsc1C(=O)OCC(=O)c1cc(C)n(CC2CCCO2)c1C` (stereo unspecified), which inhibition is on record?
Its inhibition is 9.42%.

With `O=C(COC(=O)CSc1nnc(-c2ccc(Cl)cc2)o1)Nc1cc(Cl)cc(Cl)c1` as the molecule, how does the inhibition read?
The inhibition was 3.37%.

Which inhibition does the source give for `CCCCc1nc(NCc2ccccc2)c(C#N)c2c1CCCC2` here?
Its inhibition is 60% (active).

Which inhibition does the source give for `CC(=O)Nc1ccc(Nc2ncnc3c2nnn3Cc2ccccc2Cl)cc1` here?
The inhibition was 1.15%.

Which inhibition does the source give for `Oc1ccccc1C=NC1CCCCC1N=Cc1ccccc1O` (stereo unspecified) here?
The inhibition was -8.77%.

Which inhibition does the source give for `Oc1ccc(N=Nc2nccs2)c(O)c1` here?
Its inhibition is 3.07%.

Which inhibition does the source give for `CCOCCCNC(=O)C(NC(=O)c1ccc(=O)[nH]c1)c1ccc(Cl)cc1` (stereo unspecified) here?
Its inhibition is -3.58%.

Which inhibition does the source give for `CN(C)CCNc1ccc(-c2n[nH]c(=O)c3ccccc23)cc1[N+](=O)[O-]` here?
Its inhibition is -10.2%.

With `O=C(Nc1ncc([N+](=O)[O-])s1)C1COc2ccccc2O1` (stereo unspecified) as the molecule, how does the inhibition read?
The inhibition was -8.31%.

For `COc1cc(NS(=O)(=O)c2ccc(NC(=S)NC(=O)c3ccc(Br)cc3)cc2)ncn1`, which inhibition is on record?
Its inhibition is 16.4%.

Which inhibition does the source give for `c1ccc(-c2cc(N3CCCCC3)c3ccccc3n2)cc1` here?
Its inhibition is 13.6%.

For `CCOc1cc(N2CCOCC2)c(OCC)cc1NC(=O)C1=NN(c2cccc(C)c2)C(=O)CC1`, which inhibition is on record?
The inhibition was 54% (active).

With `OC(CNCC1CCCO1)Cn1c2ccc(Br)cc2c2cc(Br)ccc21` (stereo unspecified) as the molecule, how does the inhibition read?
The inhibition was 52.3% (active).

For `Cc1ccc(C)c(C(C)NC(=O)C2CCCO2)c1` (stereo unspecified), which inhibition is on record?
Its inhibition is 1.89%.

Which inhibition does the source give for `CN1CCN(c2ccc(S(=O)(=O)Nc3ccccc3)cc2[N+](=O)[O-])CC1` here?
The inhibition was -10.6%.

Which inhibition does the source give for `c1ccc(-c2oc3ncnc(N4CCOCC4)c3c2-c2ccccc2)cc1` here?
Its inhibition is -2.29%.

Which inhibition does the source give for `O=C(Nc1c2c(nn1-c1ccccc1)CS(=O)(=O)C2)C1CCCC1` here?
Its inhibition is -3.29%.

Which inhibition does the source give for `CCCCN(CC)C(=S)Nc1ccc2nc3n(c(=O)c2c1)CCCCC3` here?
Its inhibition is 2.4%.

With `COc1ccc(NC(=O)Nc2cccc3cccnc23)cc1` as the molecule, how does the inhibition read?
Its inhibition is -7.39%.

With `O=C(NCCOc1ccccc1F)Nc1ccc(Br)cc1` as the molecule, how does the inhibition read?
Its inhibition is -7.4%.

For `COC(=O)c1ccc(NC(=O)C23CC4CC(C2)CC(n2cnc(Cl)n2)(C4)C3)cc1`, which inhibition is on record?
Its inhibition is -3.03%.

For `O=C(c1ccccc1)N1N=C(c2ccccc2O)CC1c1ccc(Br)cc1` (stereo unspecified), which inhibition is on record?
Its inhibition is 18.1%.

With `COC(=O)Cn1cc(/C=C/[N+](=O)[O-])c2ccccc21` as the molecule, how does the inhibition read?
The inhibition was 0.686%.

With `CC1(C)c2[nH]c3ccccc3c2C[C@H]2C(=O)N(N)CC(=O)N21` as the molecule, how does the inhibition read?
The inhibition was 1.39%.

For `COc1ccc(C2/C(=C(/O)c3ccc4c(c3)CC(C)O4)C(=O)C(=O)N2Cc2ccncc2)cc1` (stereo unspecified), which inhibition is on record?
Its inhibition is 1.18%.

With `CCc1nnc(NC(=O)c2cccc(S(=O)(=O)N(C)c3ccc(OC)cc3)c2)s1` as the molecule, how does the inhibition read?
The inhibition was 4.1%.

Which inhibition does the source give for `Oc1c(CN2CCN(c3ccc(F)cc3)CC2)cc(Cl)c2cccnc12` here?
The inhibition was 81.2% (active).

For `COC(=O)c1ccc([C@@H](O)[C@H](C)C(=O)CC(=O)OC(C)(C)C)cc1`, which inhibition is on record?
The inhibition was -0.38%.

For `CCCCCCn1cc(C(=O)O)c(=O)c2cc(F)c(N3CCCCC3)cc21`, which inhibition is on record?
Its inhibition is 10%.

For `O=C(NCCCN1CCOCC1)c1cc(-c2ccccc2F)no1`, which inhibition is on record?
The inhibition was 26.3%.

With `Cc1nnc(SCC2=C(C(=O)O)N3C(=O)C(NC(=O)Cn4nc(C)c(Cl)c4C)C3SC2)s1` (stereo unspecified) as the molecule, how does the inhibition read?
The inhibition was 88.3% (active).

For `CCn1c2ccccc2c2cc(NC(=O)COC(=O)c3ccccc3Br)ccc21`, which inhibition is on record?
The inhibition was 2.54%.

With `O=c1c2cc(Br)ccc2nc(-c2cccc(Cl)c2)n1O` as the molecule, how does the inhibition read?
Its inhibition is 78.4% (active).

With `Cc1ccc(Cl)cc1N1CCN(C(=O)c2cccc3c(=O)c(C)c(-c4ccccc4)oc23)CC1` as the molecule, how does the inhibition read?
The inhibition was 52.6% (active).

With `COc1ccc(N(C(=O)c2snc(C(N)=O)c2N)C(C(=O)NC2CCCC2)c2ccco2)cc1OC` (stereo unspecified) as the molecule, how does the inhibition read?
Its inhibition is 2.77%.

For `CCOc1ccc(CN(C)C(=O)c2ccc(=O)[nH]c2)cc1`, which inhibition is on record?
Its inhibition is 1.34%.

For `COCC1CCN(C(=O)CCc2nnc(C3(c4ccc(Cl)cc4)CCC3)o2)C1` (stereo unspecified), which inhibition is on record?
Its inhibition is 49.5% (active).

With `COCC(C)n1c(C)cc(C(=O)CSc2cc(C)c3ccccc3n2)c1C` (stereo unspecified) as the molecule, how does the inhibition read?
The inhibition was 2.07%.

For `COc1ccc(CCNC(=O)C(=O)NCC2OCCN2S(=O)(=O)c2cccs2)cc1OC` (stereo unspecified), which inhibition is on record?
Its inhibition is -1.24%.

For `Cc1ccc(S(=O)(=O)Nc2nc(C)cc(N/N=C/c3ccc(O)cc3)n2)cc1`, which inhibition is on record?
Its inhibition is -2.8%.

For `Cc1onc(-c2ccccc2)c1C(=O)NNC(=S)NC(=O)c1ccc(F)cc1`, which inhibition is on record?
Its inhibition is 7.91%.

Which inhibition does the source give for `O=C(Nc1ccc2nc3n(c(=O)c2c1)CCCCC3)c1ccccc1Cl` here?
The inhibition was -2.99%.

For `Cc1ccc(S(=O)(=O)N2CC(C)N(S(C)(=O)=O)C2)cc1` (stereo unspecified), which inhibition is on record?
The inhibition was -4.98%.

With `COc1ccc(C(CNC(=O)c2ccc(S(=O)(=O)Nc3ccccc3C)cc2)N2CCOCC2)cc1` (stereo unspecified) as the molecule, how does the inhibition read?
The inhibition was -13.5%.

For `CN(c1ccccc1)S(=O)(=O)c1cc(C(=O)OCC(=O)N2CCN(C(=O)c3ccco3)CC2)ccc1Cl`, which inhibition is on record?
Its inhibition is -0.977%.

For `Cc1cc(Cl)c2oc(C(=O)N(C)C(C)c3ccccn3)c(C)c2c1` (stereo unspecified), which inhibition is on record?
The inhibition was 8.03%.

With `O=C(NCC(c1ccco1)N1CCc2ccccc2C1)c1ccccc1Cl` (stereo unspecified) as the molecule, how does the inhibition read?
Its inhibition is 17.4%.

For `Nc1nc(NC(=O)/C=C/c2ccc(F)cc2)nn1-c1ccccc1`, which inhibition is on record?
Its inhibition is 76.1% (active).

For `O=c1c(-c2ccccc2)coc2cc(O)ccc12`, which inhibition is on record?
The inhibition was 0.922%.

With `c1ccc(NCc2cccc3ccccc23)nc1` as the molecule, how does the inhibition read?
Its inhibition is 22.8%.

For `CNC(=S)NNC(=O)c1ccc(N(C)C)cc1`, which inhibition is on record?
Its inhibition is -13.5%.

Which inhibition does the source give for `COc1cc2ccccc2cc1C(=O)Nc1ccncc1` here?
The inhibition was -4.59%.

For `Cc1ccc(NC2=C(Cl)C(=O)OC2OC(=O)c2ccccc2C)cc1` (stereo unspecified), which inhibition is on record?
Its inhibition is 66% (active).

For `COc1ccccc1C1C(C(N)=O)=C(C)Nc2nc(CCCO)nn21` (stereo unspecified), which inhibition is on record?
The inhibition was -3.27%.

For `Cc1nn(-c2ccccn2)c2c1C(c1ccncc1)C1=C(CC(C)(C)CC1=O)N2` (stereo unspecified), which inhibition is on record?
The inhibition was -3.06%.

With `CCn1ccnc1CNC(=O)CC1C(=O)NCCN1CCCc1ccccc1` (stereo unspecified) as the molecule, how does the inhibition read?
Its inhibition is -0.266%.

With `CS(=O)(=O)c1ccc(-c2nnn(CC(=O)Nc3ccc4c(c3)OCCO4)n2)cc1` as the molecule, how does the inhibition read?
Its inhibition is -16.5%.

Which inhibition does the source give for `CCCc1cc(=O)n2[nH]c(C)c(-c3ccc(Cl)cc3)c2n1` here?
The inhibition was 53.5% (active).

Which inhibition does the source give for `COc1cc(NS(=O)(=O)c2ccc(N=Cc3c(C)[nH]n(-c4ccccc4)c3=O)cc2)nc(OC)n1` here?
Its inhibition is 7.41%.

Which inhibition does the source give for `Nc1c(Cl)cc(-c2csc(N3CCCC3c3nc4cc(Cl)c(Cl)cc4n3CCOCCO)n2)cc1Cl` (stereo unspecified) here?
Its inhibition is 62.1% (active).

For `COc1ccc(OC)c(NC(=O)c2ccc3c(c2)CCN3S(C)(=O)=O)c1`, which inhibition is on record?
The inhibition was -4.51%.

With `CCOC(=O)c1c(-c2ccc(C)cc2)csc1/N=C(\C)C1=C(O)c2ccccc2C1=O` as the molecule, how does the inhibition read?
The inhibition was 8.34%.

Which inhibition does the source give for `CCN1C(=O)[C@H]2[C@@H](c3ccc(-c4ccc(F)cc4)cc3)N[C@@](Cc3ccccc3)(C(=O)OC)[C@H]2C1=O` here?
Its inhibition is 9.27%.

For `CCOC(=O)C1=C(C)N=C2c3ccccc3C(=O)C2C1c1ccc(Br)cc1` (stereo unspecified), which inhibition is on record?
The inhibition was 38.8%.

Which inhibition does the source give for `Cc1ccc(C(CNC(=O)Nc2cccc(C)c2)N2CCN(C)CC2)cc1` (stereo unspecified) here?
The inhibition was -5.31%.

With `CC(C)CCC(C)NC(=O)c1ccc2nccnc2c1` (stereo unspecified) as the molecule, how does the inhibition read?
The inhibition was -6.24%.

With `Cc1ccccc1NC(=O)CSc1nc2ccc(Nc3nc(N4CCOCC4)nc(N4CCOCC4)n3)cc2s1` as the molecule, how does the inhibition read?
The inhibition was 15.9%.

Which inhibition does the source give for `Cc1cccc([C@@H]2[C@@H]3C(=O)N(C)C(=O)[C@@H]3[C@@H]3C(=O)Nc4ccccc4C(=O)N23)c1` here?
Its inhibition is 1.01%.

For `O=C(CN1C(=O)/C(=C/c2ccccc2F)Sc2ccccc21)NCc1cccnc1`, which inhibition is on record?
Its inhibition is -8.35%.

Which inhibition does the source give for `COc1cc2ccccc2cc1C(=O)Nc1nc(C)c(C(C)=O)s1` here?
The inhibition was -5.23%.

For `O=C(Nc1ccc2oc(-c3ccccc3F)nc2c1)c1ccco1`, which inhibition is on record?
The inhibition was -5.59%.

With `C/C(=N\Nc1nncc2ccccc12)c1ccc(Cl)c([N+](=O)[O-])c1` as the molecule, how does the inhibition read?
The inhibition was -1.2%.

With `COc1cc(/C=N\Nc2nc(-c3cccs3)c(NC(C)=O)s2)ccc1O` as the molecule, how does the inhibition read?
The inhibition was 1.83%.

With `O=C(CN1C(=O)/C(=C\c2ccccc2F)SC1=S)Nc1nc2ccccc2s1` as the molecule, how does the inhibition read?
The inhibition was 94.2% (active).

With `Cc1ccc(CN2CCC(N3CCC(C(=O)NCC4CCCO4)CC3)CC2)o1` (stereo unspecified) as the molecule, how does the inhibition read?
The inhibition was 4.3%.

For `COc1cc2c(cc1NC(=O)COC(=O)/C=C/c1ccccc1)oc1ccccc12`, which inhibition is on record?
Its inhibition is -12.9%.

For `Cn1c(NC(=O)c2ccccc2)nc2ccccc21`, which inhibition is on record?
The inhibition was 51.2% (active).

Which inhibition does the source give for `COc1ccc2[nH]c3c(=O)n(Cc4ccco4)cnc3c2c1` here?
Its inhibition is 17.1%.

With `CN(C)c1ccc(-n2cccc2/C=N/n2cnnc2)cc1` as the molecule, how does the inhibition read?
Its inhibition is 0.00128%.
